Bioassay records as filed in PubChem BioAssay.
GPT2 inh = GPT2 alanine aminotransferase inhibition; Potency, µM (top dose mostly 57.7 µM), usual class: inhibitors; 100,000 compounds, 0.25% hits; Q8TD30; AID 1671188; Recombinant GPT2, coupled pyruvate oxidase/HRP Amplex Red fluorescence; also: nearly all actives have a fitted effect of over 60% in size
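GPT2 10ng/uL, a-KG 250uM, L-Ala 2mM, HEPES pH7.5 + 0.0001% Tween; 30 min RT. Then Amplex mix (PO/HRP/ThPP), 30 min RT dark, fluorescence. AOA 50uM used as positive control.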
hNpr1 antagonist = antagonists of human natriuretic peptide receptor Npr1. P16066. HEK293 hNpr1 GloSensor cGMP, ANP-stimulated luminescence. Potency, µM (series often up to 46.3 µM), most hits filed as inhibitors. 76,000 compounds, 1.6% hits. AID 1347048; calls by dose curve; also: nearly all actives have a fitted effect of over 60% in size
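HEK293 cells stably expressing human Npr1 and cGMP GloSensor pGS-40F, loaded 2 h with 2% GloSensor reagent, given compound 30 min at room temperature. Luminescence read before and 20 min after 0.1 nM hNppA.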
NIH3T3 tox = NIH 3T3 cell cytotoxicity | NIH 3T3 viability, CellTiter-Glo ATP luminescence, 48-72 h | Potency, µM (titrated, usually from 96.7 µM), hits mostly inhibitors | 94,000 compounds, 4.3% hits | AID 1345082; also: nearly all actives have a fitted effect of over 55% in size
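ATP-dependent luminescence (CellTiter-Glo) served as the viability signal for NIH 3T3 cells treated with compound for 48 or 72 hr at 37 °C.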
HEK cytotox = kills HEK 293 cells; AID 1345083; HEK 293 viability, ATP luminescence (CellTiter-Glo), 48-72 h; 94,000 compounds, 6.6% hits; Potency, µM (titrated, usually from 115 µM), most hits filed as inhibitors; also: nearly all actives have a fitted effect of over 60% in size
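Cytotoxicity was scored by loss of ATP-coupled luminescence (CellTiter-Glo) in HEK 293 cells. Compound treatment ran 48 or 72 hr at 37 degree Celsius, 5% CO2, 95% humidity.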
Luciferase inh = inhibitors of firefly (Photinus pyralis) luciferase. 76,000 compounds, 2.5% hits. purified P. pyralis luciferase, luminescence, biochemical. Potency, µM (doses to about 115 µM), hits mostly inhibitors. AID 1347043. P08659; also: nearly all actives have a fitted effect of over 65% in size
Target sequence (P08659 whole entry, looked up): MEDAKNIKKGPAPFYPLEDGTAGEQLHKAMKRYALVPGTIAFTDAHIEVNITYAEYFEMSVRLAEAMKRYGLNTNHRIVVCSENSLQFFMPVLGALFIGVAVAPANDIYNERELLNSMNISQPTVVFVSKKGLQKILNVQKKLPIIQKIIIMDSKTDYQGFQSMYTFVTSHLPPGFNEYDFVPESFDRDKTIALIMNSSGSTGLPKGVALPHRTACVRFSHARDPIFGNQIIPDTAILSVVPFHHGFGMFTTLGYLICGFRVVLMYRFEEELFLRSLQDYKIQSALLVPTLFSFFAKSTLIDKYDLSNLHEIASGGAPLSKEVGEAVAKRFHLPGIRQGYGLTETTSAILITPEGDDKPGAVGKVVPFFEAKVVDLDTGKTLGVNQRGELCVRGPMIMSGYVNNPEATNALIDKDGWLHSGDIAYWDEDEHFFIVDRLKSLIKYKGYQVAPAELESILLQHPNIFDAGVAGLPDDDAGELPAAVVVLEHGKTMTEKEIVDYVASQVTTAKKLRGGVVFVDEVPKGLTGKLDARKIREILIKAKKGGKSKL
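Luminescence read by CCD imaging after purified firefly luciferase (10nM final) was added to substrate buffer holding 10uM D-luciferin and 10uM ATP, pH 7.5, pre-dosed with compound.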
Npr1 antag conf = hNpr1 antagonism, confirmation assay; 1,400 compounds, 76% hits; HEK293 hNpr1 cGMP GloSensor luminescence, ANP-stimulated; AID 1347044; shares compounds with hNpr1 antagonist; Potency, µM (highest dose often 57.6 µM), actives largely listed as inhibitors; calls by dose curve; also: nearly all actives have a fitted effect of over 70% in size
Npr2 selectivity = hNpr2 antagonism, selectivity versus Npr1. Potency, µM (top dose mostly 57.6 µM), usual class: inhibitors. HEK293 hNpr2 GloSensor cGMP luminescence, CNP-stimulated. 1,400 compounds, 67% hits. shares compounds with hNpr1 antagonist; calls by dose curve; also: nearly all actives have a fitted effect of over 70% in size
FLuc inh counter = FLuc enzyme inhibition, Npr1 counter-screen; 1,400 compounds, 0.7% hits; shares compounds with hNpr1 antagonist; Potency, µM (doses to about 57.6 µM), actives largely listed as inhibitors; purified FLuc enzyme, luminescence, Km substrate
GloSensor cGMP = control cell line activity, Npr1 antagonist counter-screen | shares compounds with hNpr1 antagonist | HEK293 GloSensor cGMP, SNP-stimulated, luminescence | Potency, µM (titrated, usually from 57.6 µM), most hits filed as inhibitors | 1,400 compounds, 69% hits | AID 1347051; calls by dose curve; also: nearly all actives have a fitted effect of over 70% in size
Of the large screens only hits and unclear results are named; the others gave an inactive call (follow-up assays come after a bar, where shown). In the library only some 10% were active in any assay of this set; here they are far more common. Unless noted, calls follow the shape of the dose curve; as a rule, active = well fitted curve in the direction sought with a large enough effect; inconclusive = small, poorly fitted or top-dose-only effect, or another doubt; inactive = no such curve, though single readings can be large; an effect the other way counts as inactive or inconclusive.

COC(=O)CCNC(=O)C1c2ccccc2C(=O)N(C2CCCCC2)C12CCCCC2 (centres undefined)	HEK cytotox inconclusive
Cc1ccccc1CN1CCc2ncc(C(=O)NCCC(C)C)n2CC1	NIH3T3 tox inconclusive, HEK cytotox inconclusive
COc1cccc(CN2CCN(c3nc4c(s3)c(C)nn4C)CC2=O)c1	hNpr1 antagonist inconclusive, NIH3T3 tox inconclusive, HEK cytotox inconclusive | Npr1 antag conf inconclusive | Npr2 selectivity inconclusive | FLuc inh counter inactive | GloSensor cGMP inconclusive
CSc1ccc(-c2cccc(C(=O)NCC(=O)NC(C)C)c2)cc1	NIH3T3 tox inconclusive, HEK cytotox inconclusive (no result: hNpr1 antagonist, Luciferase inh)
O=C1CCN(S(=O)(=O)c2ccccc2)CCCC(C(=O)NCCc2c[nH]c3ccccc23)CCN1 (centres undefined)	none
O=C(Cc1c[nH]c2ncc(-c3ccccc3Oc3ccccc3)cc12)N1CCOCC1	GPT2 inh inconclusive, hNpr1 antagonist 14.1µM, NIH3T3 tox inconclusive, HEK cytotox 50.1µM | Npr1 antag conf 12.5µM | Npr2 selectivity 22.2µM | FLuc inh counter inactive | GloSensor cGMP 12.5µM
Cc1ccc(OCC(=O)N2CCCC(c3nn(C)c(=O)n3C(C)C)C2)cc1 (centres undefined)	hNpr1 antagonist 14.1µM, HEK cytotox inconclusive | Npr1 antag conf 24.3µM | Npr2 selectivity inconclusive | FLuc inh counter inactive | GloSensor cGMP 24.3µM
FC(F)(F)c1ccc(-c2cnc([C@@H]3COCCN3Cc3ccncc3)[nH]2)cc1	HEK cytotox inconclusive
CCOC(=O)C1(Cc2ccc(Cl)cc2)CCN(C(=O)c2cc(C)oc2C)CC1	hNpr1 antagonist 12.6µM, NIH3T3 tox 25.1µM, HEK cytotox 20µM | Npr1 antag conf 21.7µM | Npr2 selectivity 21.7µM | FLuc inh counter inactive | GloSensor cGMP 19.3µM
COc1ccc([S+](=O)([O-])N2CCC3(CC2)OCCN(CC2CC2)C3=O)cc1	hNpr1 antagonist inconclusive, NIH3T3 tox inconclusive, HEK cytotox inconclusive | Npr1 antag conf 31.4µM | Npr2 selectivity inconclusive | FLuc inh counter inactive | GloSensor cGMP 31.4µM
CN(C)c1nc2c(c(=O)[nH]1)CCN(Cc1ccc(Cl)c(F)c1)CC2	none
COc1ccc(C(=O)N2CCC3(C2)C(=O)N(Cc2ccccc2)c2ccccc23)cc1 (centres undefined)	hNpr1 antagonist 5µM, NIH3T3 tox inconclusive, HEK cytotox inconclusive | Npr1 antag conf 17µM | Npr2 selectivity 17µM | FLuc inh counter inactive | GloSensor cGMP 11µM
COC(=O)[C@@H]1Cc2ncn(Cc3ccc(Cl)cc3)c2CN1C(=O)c1cccs1	NIH3T3 tox inconclusive | Npr1 antag conf inactive | Npr2 selectivity inactive | FLuc inh counter inactive | GloSensor cGMP inactive
COCCNC(=O)c1cn2cc(-c3ccc(F)cc3)sc2n1	NIH3T3 tox inconclusive, HEK cytotox inconclusive (no result: hNpr1 antagonist, Luciferase inh)
CC1=NS(=O)(=O)N(C)C=C1C(=O)OCc1nc(-c2cccc(Cl)c2)no1	hNpr1 antagonist 14µM, HEK cytotox inconclusive | Npr1 antag conf 22µM | Npr2 selectivity inconclusive | FLuc inh counter inactive | GloSensor cGMP inconclusive
COc1ccc(-c2cccc(C(=O)N3CCC(NC(=O)c4ccccc4)CC3)c2)nn1	HEK cytotox inconclusive (no result: GPT2 inh, hNpr1 antagonist, Luciferase inh)
C=CCOC(=O)C1=C(C)N=C2SC=C(CC(=O)N3CCCC3)N2C1c1cc(OC)cc(OC)c1 (centres undefined)	hNpr1 antagonist 10µM, HEK cytotox inconclusive | Npr1 antag conf 17µM | Npr2 selectivity 15µM | FLuc inh counter inactive | GloSensor cGMP inactive
O=C(Cc1ccc(Br)cc1)N1CCCN(c2cc(-c3ccc(F)cc3)[nH]n2)CC1	GPT2 inh inconclusive, hNpr1 antagonist inconclusive, NIH3T3 tox inconclusive, HEK cytotox inconclusive | Npr1 antag conf inconclusive | Npr2 selectivity inconclusive | FLuc inh counter inactive | GloSensor cGMP 27µM
COc1cccc(C(=O)N2CCC3(CC2)CCC(O)(CN(C)C)CC3)c1	none (no result: hNpr1 antagonist, Luciferase inh)
O=C(c1cc(F)ccc1F)N1CCC(Cc2nc(-c3cnccn3)no2)CC1	none
O=C(NC1CCN(c2ccc3nnc(-c4ccccc4)n3n2)CC1)c1ccccc1	HEK cytotox inconclusive (no result: GPT2 inh, hNpr1 antagonist, Luciferase inh)
CC(=O)c1cccc(NC(=O)O[C@@H]2CO[C@H]3[C@@H]2OC[C@@H]3NC(=S)NC2CCCCC2)c1	hNpr1 antagonist 17.8µM, NIH3T3 tox inconclusive, HEK cytotox inconclusive | Npr1 antag conf 24.3µM | Npr2 selectivity 24.3µM | FLuc inh counter inactive | GloSensor cGMP inconclusive
c1ccc(CCCN[C@H]2CO[C@H]3[C@@H]2OC[C@@H]3n2cc(-c3ccccc3)nn2)cc1	hNpr1 antagonist 10µM, NIH3T3 tox inconclusive, HEK cytotox inconclusive | Npr1 antag conf 16µM | Npr2 selectivity 20µM | FLuc inh counter inactive | GloSensor cGMP 16µM
COc1ccc(Cn2c(=O)c(C(=O)N3CCN(C(=O)c4cccc(Cl)c4)CC3)nc3cccnc32)cc1	NIH3T3 tox inconclusive, HEK cytotox inconclusive (no result: hNpr1 antagonist, Luciferase inh)
C[C@@H]1C(=O)O[C@H]2[C@H]1CC[C@@]1(C)Cc3sc(NC(=O)c4ccc(N(C)C)cc4)nc3[C@@H](C)[C@H]21	hNpr1 antagonist 8.9µM, NIH3T3 tox 32µM, HEK cytotox inconclusive | Npr1 antag conf 14µM | Npr2 selectivity inconclusive | FLuc inh counter inactive | GloSensor cGMP 11µM
O=C(NCCc1ccc(F)cc1)c1cc(-c2cccs2)c2cccn2n1	NIH3T3 tox inconclusive, HEK cytotox inconclusive (no result: hNpr1 antagonist, Luciferase inh)
COc1cccc(CCC(=O)N2CCC(Cc3nc(-c4cccc(OC)c4)no3)CC2)c1	hNpr1 antagonist 15.8µM, NIH3T3 tox inconclusive, HEK cytotox inconclusive | Npr1 antag conf 21.7µM | Npr2 selectivity 21.7µM | FLuc inh counter inactive | GloSensor cGMP 17.2µM
COc1cccc(-c2noc(CC3CCN(C(=O)c4cccc(F)c4)CC3)n2)c1	hNpr1 antagonist 6.3µM, NIH3T3 tox inconclusive, HEK cytotox inconclusive | Npr1 antag conf 6.1µM | Npr2 selectivity 6.9µM | FLuc inh counter inactive | GloSensor cGMP 4.8µM
Cc1cc(C)cc(-c2ccc(CN3CCCC3C(=O)NCc3cccc(F)c3)cc2)c1 (centres undefined)	NIH3T3 tox inconclusive, HEK cytotox inconclusive (no result: hNpr1 antagonist, Luciferase inh)
Cc1cccc(OCCc2noc(C3CCCN3C(=O)Nc3ccccc3)n2)c1 (centres undefined)	NIH3T3 tox inconclusive, HEK cytotox inconclusive (no result: hNpr1 antagonist, Luciferase inh)
